Source: the supplement of paper PMC10105736
Values without a mark were called inactive.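 The calls were made as follows: active = MAPPIT score above the 99th percentile of random reference set scores in the same batch; inactive = at or below it.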

Tests used:
Test in all cases: MAPPIT interaction score (arbitrary units); higher = stronger binary interaction signal, active = hit call of the paper
ord = details: MAPPIT configuration: N-N; pair source set: Lit-BM-16
rst = details: pair source set: Lit-BM-16
pip = details: MAPPIT configuration: N-N; pair source set: Lit-BS-16
sqd = details: MAPPIT configuration: N-C; pair source set: Lit-BM-16
spir = details: pair source set: RRS
poly = details: MAPPIT configuration: N-C; pair source set: screen_3
otp = details: MAPPIT configuration: N-N; pair source set: screen_2
ox = details: MAPPIT configuration: N-N; pair source set: Curagen_low_conf
ras = details: MAPPIT configuration: N-N; pair source set: Finley_Y2H
rux = details: MAPPIT configuration: N-N; pair source set: Finley_Y2H
salr = details: MAPPIT configuration: N-N; pair source set: Finley_Y2H
sac = details: MAPPIT configuration: N-N; pair source set: RRS
saturn = details: MAPPIT configuration: N-C; pair source set: screen_4
sip2 = details: MAPPIT configuration: N-N; pair source set: Curagen_low_conf
orb = details: MAPPIT configuration: N-N; pair source set: DPIM
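Also: HEK293T cells with Epo stimulation, STAT-responsive firefly luciferase reporter, fold induction versus unstimulated cells divided by the larger fold induction of two negative controls lacking either bait or prey.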

B1: Sce (protein)
chain: MTSLDPAPNKTWELSLYELQRKPQEVITDSTEIAVSPRSLHSELMCPICLDMLKKTMTTKECLHRFCSDCIVTALRSGNKECPTCRKKLVSKRSLRADPNFDLLISKIYPSREEYEAIQEKVMAKFNQTQSQQALVNSINEGIKLQSQNRPQRFRTKGGGGGGGGGGNGNGAANVAAPPAPGAPTAVGRNASNQMHVHDTASNDSNSNTNSIDRENRDPGHSGTSAASAITSASNAAPSSSANSGASTSATRMQVDDASNPPSVRSTPSPVPSNSSSSKPKRAMSVLTSERSEESESDSQMDCRTEGDSNIDTEGEGNGELGINDEIELVFKPHPTEMSADNQLIRALKENCVRYIKTTANATVDHLSKYLAMRLTLDLGADLPEACRVLNFCIYVAPQPQQLVILNGNQTLHQVNDKFWKVNKPMEMYYSWKKT
With B1 as the binder, how does the MAPPIT interaction score (ord) read?
Its MAPPIT interaction score is 1.68.

B2: rst (protein)
chain: MLHTMQLLLLATIVGMVRSSPYTSYQNQRFAMEPQDQTAVVGARVTLPCRVINKQGTLQWTKDDFGLGTSRDLSGFERYAMVGSDEEGDYSLDIYPVMLDDDARYQCQVSPGPEGQPAIRSTFAGLTVLVPPEAPKITQGDVIYATEDRKVEIECVSVGGKPAAEITWIDGLGNVLTDNIEYTVIPLPDQRRFTAKSVLRLTPKKEHHNTNFSCQAQNTADRTYRSAKIRVEVKYAPKVKVNVMGSLPGGAGGSVGGAGGGSVHMSTGSRIVEHSQVRLECRADANPSDVRYRWFINDEPIIGGQKTEMVIRNVTRKFHDAIVKCEVQNSVGKSEDSETLDISYAPSFRQRPQSMEADVGSVVSLTCEVDSNPQPEIVWIQHPSDRVVGTSTNLTFSVSNETAGRYYCKANVPGYAEISADAYVYLKGSPAIGSQRTQYGLVGDTARIECFASSVPRARHVSWTFNGQEISSESGHDYSILVDAVPGGVKSTLIIRDSQAYHYGKYNCTVVNDYGNDVAEIQLQAKKSVSLLMTIVGGISVVAFLLVLTILVVVYIKCKKRTKLPPADVISEHQITKNGGVSCKLEPGDRTSNYSDLKVDISGGYVPYGDYSTHYSPPPQYLTTCSTKSNGSSTIMQNNHQNQLQLQQQQQQSHHQHHTQTTTLPMTFLTNSSGGSLTGSIIGSREIRQDNGLPSLQSTTASVVSSSPNGSCSNQSTTAATTTTTHVVVPSSMALSVDPRYSAIYGNPYLRSSNSSLLPPPTAV
How did the MAPPIT interaction score (rst; MAPPIT configuration: N-C) turn out when B2 was run?
The MAPPIT interaction score was 1.64.

And the MAPPIT interaction score (rst; MAPPIT configuration: N-N)?
The MAPPIT interaction score was 0.661.

B3: Snp (protein)
chain: MALIKLARQLGLIDTIYVDGARPDPNNDPEESFNEDEVTEANSVPAKSKKSRKSKRLAMQPYSYVIAVDFEATCWEKQAPPEWREAEIIEFPAVLVNLKTGKIEAEFHQYILPFESPRLSAYCTELTGIQQKTVDSGMPLRTAIVMFNEWLRNEMRARNLTLPKMNKSNILGNCAFVTWTDWDFGICLAKECSRKGIRKPAYFNQWIDVRAIYRSWYKYRPCNFTDALSHVGLAFEGKAHSGIDDAKNLGALMCKMVRDGALFSITKDLTPYQQLNPRFVL
For B3, which MAPPIT interaction score (pip) is on record?
Its MAPPIT interaction score is -0.236.

B4: Hrb27C (protein)
chain: MEEDERGKLFVGGLSWETTQENLSRYFCRFGDIIDCVVMKNNESGRSRGFGFVTFADPTNVNHVLQNGPHTLDGRTIDPKPCNPRTLQKPKKGGGYKVFLGGLPSNVTETDLRTFFNRYGKVTEVVIMYDQEKKKSRGFGFLSFEEESSVEHVTNERYINLNGKQVEIKKAEPRDGSGGQNSNNSTVGGAYGKLGNECSHWGPHHAPINMMQGQNGQMGGPPLNMPIGAPNMMPGYQGWGTSPQQQQYGYGNSGPGSYQGWGAPPGPQGPPPQWSNYAGPQQTQGYGGYDMYNSTSTGAPSGPSGGGSWNSWNMPPNSAGPTGAPGAGAGTATDMYSRAQAWATGGPSTTGPVGGMPRTGPGNSASKSGSEYDYGGYGSGYDYDYSNYVKQEGASNYGAGPRSAYGNDSSTQPPYATSQAV
B4 was tested. Which MAPPIT interaction score (sqd) did it give?
Its MAPPIT interaction score is 2.4.

B5: Acp1 (protein)
chain: MKFAVAVIFTLALAMGVQSSVIPLLSQVAGHGLSYTAVSGPAVVASPWAVPAAHWPAAVNVASWPPAAIHAAAPAVLAAPAPAVVAAHAPSVVVAPVAHSGVYTAQTRGAIHTAPLAGHIQSVASINAAPAPGTL
Which MAPPIT interaction score (spir; MAPPIT configuration: N-C) does the source give for B5 here?
Its MAPPIT interaction score is 0.0271.

What about the MAPPIT interaction score (spir; MAPPIT configuration: N-N) of the same binder?
The MAPPIT interaction score was 0.686.

B6: GstE14 (protein)
chain: MSQPKPILYYDERSPPVRSCLMLIKLLDIDVELRFVNLFKGEQFQKDFLALNPQHSVPTLVHGDLVLTDSHAILIHLAEKFDEGGSLWPQEHAERMKVLNLLLFECSFLFRRDSDFMSATVRQGFANVDVAHHERKLTEAYIIMERYLENSDFMAGPQLTLADLSIVTTLSTVNLMFPLSQFPRLRRWFTAMQQLDAYEANCSGLEKLRQTMESVGSFQFPSSSAVVTEKVE
How did the MAPPIT interaction score (poly) turn out when B6 was run?
The MAPPIT interaction score was -0.119.

B7: H15 (protein)
chain: MLLSNQPANTKPQQTPSPSQTQNFKSKLQQQIVSAAAAAAANIANGSSHHHHHQNHHHHHPLNNHHNHNHNQHNISFATDFSIAAIMARGGNAPSSREPSERSLSPASVERYSGQDADDDVDVDVVDCSDSEMPSATAAAAAAATTAAAAAAALQAQQQARQALRVAQQQQQQQQQQRQQTHHHATTGKQQRQHHNHHSSNTNNSSNSGNSNTNSKSSSQRGRSAAAVGAAATPSPPPPPPSQSPEELERLSPEESPAQQPTPKIVGSCNCDDLTPVQCHLETKELWDKFHELGTEMIITKSGRRMFPTVRVSFSGPLRQIQPADRYAVLLDVVPLDSRRYRYAYHRSSWLVAGKADPPPPSRIYAHPDCPLSPEALRKQVVSFEKVKLTNNEMDKSGQVVLNSMHRYQPRIHLVRLSHGQSIPGSPKELQDMDHKTFVFPETVFTAVTAYQNQLITKLKIDSNPFAKGFRDSSRLSDFDRDPMDAFFFDQHMRTAPLRFFPDPLMSQLTPQEADAASMALLEKARQHLQMFGRSPYTEMLLPHLYQRSAAPPPPPPAPHLSAFQLGMWQQQWPQLTAGFLASANQQAALALAAAGANRTPPPSMAVAPPAPATPTSSCGSASPDLRARPQLNHYPQRFSPYQVPQHQASPPASNRAESP
With B7 as the binder, how does the MAPPIT interaction score (otp) read?
Its MAPPIT interaction score is 0.104.

B8: eEF1beta (protein)
chain: MAFGDVTTPQGLKELNAFLADNSYISGYTPSKADLSVFDALGKAPSADNVNVARWYRHIASFEAAERAAWSGTPLPQLAGGKPTVAAAAKPAADDDDDVDLFGSDDEEDEEAERIKQERVAAYAAKKSKKPALIAKSSVLLDVKPWDDETDMKEMENNVRTIEMDGLLWGASKLVPVGYGINKLQIMCVIEDDKVSIDLLQEKIEEFEDFVQSVDIAAFNKI
With B8 as the binder, how does the MAPPIT interaction score (ox) read?
The MAPPIT interaction score was 0.286.

B9: peg (protein)
chain: MKLSAVLLAIALLALSLVQCLGLPDPSTKCVMECDTQEYRSICAADDKGSTKTYRNLCVMKTENCLQNANFQKISDKECP
For B9, which MAPPIT interaction score (ras) is on record?
Its MAPPIT interaction score is -1.69.

B10: hfp (protein)
chain: MGSNDRASRSPRSDDQREISDMPATKRTRSDSGKSTDSKIPYLSQPLYDLKQTGDVKFGPGTRSALLGLLGGALPKLSSEQHDLVSKAKKYAMEQSIKMVLMKQTLAHQQQQLATQRTQVQRQQALALMCRVYVGSISFELKEDTIRVAFTPFGPIKSINMSWDPITQKHKGFAFVEYEIPEGAQLALEQMNGALMGGRNIKVGRPSNMPQAQQVIDEVQEEAKSFNRIYVASIHPDLSEEDIKSVFEAFGPILYCKLAQGTSLHTHKGYGFIEYANKQAMDEAIASMNLFDLGGQLLRVGRSITPPNALACPTTNSTMPTAAAVAAAAATAKIQALDAVASNAVLGLSQNTPVMAAGAVVTKVGAMPVVSAATSAAALHPALAQAAPALLPPGIFQAPTPVAPSLLGVPAGLQPLQAVVPTLPPPALLATPTLPMTVGGVGVGLVPTVATLAGAEASKGAAAAAALSAAANNAAVTAANLSENIKKAHEKQQEELQKKLMDEGDVQTLQQQENMSIKGQSARQLVMQRLMRPVDSRVIILRNMVGPEDVDETLQEEIQEECSKFGTVSRVIIFNEKQTENEDDDEAEIIVKIFVEFSAGAEAMRGKEALDGRFFGGRRVVAELYDQGIFDQGDLSG
For B10, which MAPPIT interaction score (rux) is on record?
The MAPPIT interaction score was 0.808.

B11: Pof (protein)
chain: MDSKRAALESGDGPDAKRLDTTDDQDKEASGGDGSQVMLAKHVAPYTGHGCTPPMESYLFEPTPAGSQLLPWKTSVDLDNDAELEKPTSDKKPDTAKLSRRELAKMRREHTLRALALERELTNKPGQTPASEVLLVRFPDPEITAPMLAGLSKDIRDVVLPISVAPRYCLVHLKAGADVEATICDINRVRFGTGHLRAELKPFSDEEQAEFIDPCSLYVGNIPFNMTTSAIKAYFANAMRVDIGVLKREKRARYAFVRYASPDQTMEAFKELVDSPLNSRTLTVRYRRLRKRAGMPMVQCATSFQALQSPNGDDDNTDCKVISPPPLESIIISDSDNCSDSSGNGKEDGKRKKKINEQEREIEKLKRQMAEYGAIIKSLQFRQNSLEDTFIPDLTPKVEPSVNPTGCLLGSNAVHLMRDIKKECDYLGIPDPVPATKPTTQAQDDSQKKAKRSCFGRLFTGPFRRGTSAMKTADEYEKDDRLEELYAQLERDPDP
For B11, which MAPPIT interaction score (salr) is on record?
The MAPPIT interaction score was 0.283.

B12: insv (protein)
chain: MENQYQRIVSATAREDSQARRSKPLFLNAWSQTSSVDFEVLRSISAPDPQVEVENRALRDKVRYLEAKLQQHKDLLSQIHATSARMQQASSLLAESRPPTPPAVQSHHILTPPSSEICAPAQNPQILDYKIISAPDDADAIEIRLAAESLNSLSTSADSDRLEICLGDENHQQSNHHNSQQQYRISNGIKRDGSSESADTPLQFIKRRKLQEIQLQEEIPRQNIKLPAKPQVKARNGSFTDLNKGQQQNMDNVMVSIGPNNTCVPASVFENINWSVCSLATRKLLVTIFDRETLATHSMTGKPSPAFKDQDKPLKRMLDPGKIQDIIFAVTHKCNASEKEVRNAITTKCADENKMMKIQNVKRRSSGIKHEKENII
B12 was tested. Which MAPPIT interaction score (sac) did it give?
The MAPPIT interaction score was -0.275.

B13: ORMDL (protein)
chain: MTSIAGGHGEANPNSSWLSARGFWLAYLLGLLSVHLLFLSVPFVSIPWAWTATNLLHNAAHLYFLHVIKGAPWLSTENDPSRRWTHWEQIDDGVQMTTTRKFLTAVPIVLFLLTCLYTRNNTEHFIPNFISLVVVTLPKLPQFHGVRLFNINKY
B13 was tested. Which MAPPIT interaction score (saturn) did it give?
The MAPPIT interaction score was 0.115.

B14: Mabi (protein)
chain: MEHHQIYRHKKFDMGRKIEKCDLQLKEELISRSGTPCTSRSPFDAANQSVSLGFSDQDADFPPLPKRRRLGSSSSSVSYQSASPIITEAIQDIFKYHVNMVRKFPKKERSPKDQERRNKNTIACRMSRRKKKFDDLQIEQQYKECSDEHLKIAEQSLRARVYLNHLKQLVKQEDHPLVSSRRVPEENTKSNFSIDYLIGGIKQEHA
For B14, which MAPPIT interaction score (sip2) is on record?
Its MAPPIT interaction score is 0.378.

B15: ND-ACP (protein)
chain: MSFTQIARSCSRLAATLAPRRVASGILIQSQASRMMHRIAVPSMTSQLSQECRGRWQTQLVRKYSAKPPLSLKLINERVLLVLKLYDKIDPSKLNVESHFINDLGLDSLDHVEVIMAMEDEFGFEIPDSDAEKLLKPADIIKYVADKEDVYE
Which MAPPIT interaction score (orb) does the source give for B15 here?
Its MAPPIT interaction score is 0.0809.
